22 molecules from paper PMC12136788 can be followed below.

Residue numbers refer to the chain shown, from its start. The full ranking holds about 24,000 sequences; the median of “enrichment r” is about 0.99, and the highest 2% start at about 3.7. The sample as a whole holds a higher share of the highest values than the screen did.

First the molecules themselves.
T1: UNK ZnF1-3 (human, UniProt Q9C0B0 31-174)
T1 sequence: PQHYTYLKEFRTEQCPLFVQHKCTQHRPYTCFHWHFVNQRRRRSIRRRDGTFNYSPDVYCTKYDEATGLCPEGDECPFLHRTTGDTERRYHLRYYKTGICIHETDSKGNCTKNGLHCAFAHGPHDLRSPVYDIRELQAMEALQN

B1: chr7:148083511:148083512:+_ENSMUSG00000025487_ENSMUST00000026560|mus_mus|FALSE|FALSE (ssRNA)
RNA: GGGAGUUCUACAGUCCGACGAUCCAAAUCCAGCACUCGCGGCUGCACCCACGUCAUGUGAACCCGCUUGUCCACCUCGUCUAUGCUGCCUCUCACCAGCCCCACCGAGAGUGCCUUCAUCACCAGCAACUCCACCUUGUUGACCAACAGAGGAUUGAGCAUCA
B2: 104840732_104840852_1265_3pUTR_ENSMUSG00000021710_ENSMUST00000109315|mouse|control|control (ssRNA)
RNA: GGGAGUUCUACAGUCCGACGAUCGACCACCUCAAUGGGAAAGUACUCCUUGAGGGACUCCUGGUCCACAGAGUACUUGAGCUCCUCUGUCUGGGUCAUGUAGUAAUGGAGGUCCCAUGCGUUGAUCUUCCCGUCGUAUGCAAACAACAGAGGAUUGAGCAUCA
B3: chr15:63447868:63447869:-_ENSG00000185088_ENST00000411926|hu_hu|FALSE|FALSE (ssRNA)
RNA: GGGAGUUCUACAGUCCGACGAUCCCCUUCUGUGAGUCUGGCCUUUCCUCCUGUAGGCUGGCACAACACUGUUGAACAACCUACACAAAGAACCACUGUCUGAGCAUGGCUGAAAACCGUGGUGAUCUUGUAGCAACCUGGACACAACAGAGGAUUGAGCAUCA
B4: chr3:148479741:148479742:-_ENSMUSG00000028184_ENSMUST00000106128|mus_mus|motif|central (ssRNA)
RNA: GGGAGUUCUACAGUCCGACGAUCACAAUGCAGGCCUACAGAAAAACAAAACAAAACAAAAACAAAAACCGGUAGGGCCCGGUUUACAGACUCAGUUCACCAACUGCCGCAAGGAACAUGGCCGGGAGGGAGGGUCUCUUGUUUCAACAGAGGAUUGAGCAUCA
B5: chr2:175006660:175006661:-_ENSG00000138430_ENST00000344357|hu_mus|motif|central (ssRNA)
RNA: GGGAGUUCUACAGUCCGACGAUCUAGAAUGGGCCCAAUCAUCUCCUCGUCCUUCAGCUGGAGCUCCUCGUGAAUUAUCUCGGUGUCUCGGAUGGGAUCUACACUUCCUUCAACAUGCGUGAUAUCAUCGUCUUCAAAAGCACGCAACAGAGGAUUGAGCAUCA
B6: chr17:56552419:56552420:-_ENSMUSG00000013236_ENSMUST00000086828|mus_mus|mus_mus_mus_hu_False|38_38 (ssRNA)
RNA: GGGAGUUCUACAGUCCGACGAUCAAAAAAUACACUAUUUAAAAAAAAUGAAAUGUCACGGGAUACAGUUACACUGAGAGUUUUAAAAGAAAGCUGGAAAAAAAAUGCAGCCCAGUGUCCCCAGGCUGCAGAGCGGGGAGGAGCCAACAGAGGAUUGAGCAUCA
B7: chr17:56552419:56552420:-_ENSMUSG00000013236_ENSMUST00000086828|mus_mus|mus_mus_mus_hu_False|38_88 (ssRNA)
RNA: B6 RNA with U48A, G49A, A50G, U53A, G54A, U55A, C56A
B8: chr17:56552419:56552420:-_ENSMUSG00000013236_ENSMUST00000086828|mus_mus|mus_mus_mus_hu_False|38_98 (ssRNA)
RNA: B6 RNA with U38A, U39A
B9: chr17:56552419:56552420:-_ENSMUSG00000013236_ENSMUST00000086828|mus_mus|mus_mus_mus_hu_False|1_38 (ssRNA)
RNA: B6 RNA with A138C, G139A, C143G
B10: 154963464_154963584_1656_3pUTR_ENSMUSG00000042751_ENSMUST00000043313|mouse|control|control (ssRNA)
RNA: GGGAGUUCUACAGUCCGACGAUCCUGGUUGGCAGAGAACCCACUCAAUGCUACUGGUCAGACACACAGCAUCAAGACCACGAUCAUCUGAAACCAGGGACUCAAAUUCUGAGAAACCCUACUCUUCCCAGACUUAUGUACCAGCAACAGAGGAUUGAGCAUCA
B11: chr8:145151508:145151509:+_ENSG00000179091_ENST00000318911|hu_hu|FALSE|FALSE (ssRNA)
RNA: GGGAGUUCUACAGUCCGACGAUCACCUUCCCGCAGUGACACCCCGGUGGGUGGCUCGCAGUAGCCCGUGAGCAGGGAGAAGACGUAGUCCUCACCACCAUGCCUAGCUCGCACGAUGUAGCUGAGGUCAGGGGGCAAUGCUCCCAACAGAGGAUUGAGCAUCA
B12: 35238635_35241177_7885_CDS_ENSMUSG00000029104_ENSMUST00000080036|mouse|control|control (ssRNA)
RNA: GGGAGUUCUACAGUCCGACGAUCCUGGCCCAGCUUGUAGCUCAUGUUGCCUGGCUCCCGCUCUGGGUUGAUCUGCAGCAGCAGCUUGUCAUGGCUGAUAAGAGCACCUGUAGUAGCUGGUAACAGAGAAGGGACAGGAUCCCACAACAGAGGAUUGAGCAUCA
B13: chr8:13020401:13020402:+_ENSMUSG00000031442_ENSMUST00000123811|mus_hu|FALSE|FALSE (ssRNA)
RNA: GGGAGUUCUACAGUCCGACGAUCUGAUUCCGCACCCUGGAGGUCUGGCCAGUGACGGCUACAAGCCGCUGGGAGGGUAGCGUGAGGGGAAUGCAGCCACGCCUGCCUCCACUGUGCUGGGGCUGGGAACCGUGAGGCUGUGAGCAACAGAGGAUUGAGCAUCA
B14: chr9:4385736:4385737:+_ENSMUSG00000041124_ENSMUST00000047173|mus_hu|FALSE|FALSE (ssRNA)
RNA: GGGAGUUCUACAGUCCGACGAUCAUAUUUUGGGUUGGAAAAUUCUUUACUGAGUGUGGGGGGGUGUUGAGGAGGUAUGCAUUGCACAGUAGCAACCUUUUCCCCACCCCAGUUUUGACAACCCAACAUGUCUCCAGACAUCACCAACAGAGGAUUGAGCAUCA
B15: chr2:27535424:27535425:-_ENSG00000115204_ENST00000380044|hu_mus|FALSE|FALSE (ssRNA)
RNA: GGGAGUUCUACAGUCCGACGAUCUUUGGCCCAAUUGUCCUGGGCUGACAUUCCAUUGAGUAUCCCGACCAGUGGGAGAAAGCAGCCUAGGAAACAUGGGGCAAAGCCCCCCUGAUCUAACAACAUCUUCUUCAGUGCAUGCACCAACAGAGGAUUGAGCAUCA
B16: chr2:17897474:17897475:-_ENSG00000163029_ENST00000351948|hu_mus|FALSE|FALSE (ssRNA)
RNA: GGGAGUUCUACAGUCCGACGAUCUAUUGCUUCCAGAAGAGCUGGAACAUGAGGACCAAAUCUUUUUAGUCGAUCAGUUUUACUAUCUUUCAGUUCUUUCAAUUGUCUCUGAUUAUAGUUGAGUGCAUGUCUCACUUCUAUAUCCAACAGAGGAUUGAGCAUCA
B17: 8890394_8891644_3383_CDS_ENSG00000134313_ENST00000427284|human|control|control (ssRNA)
RNA: GGGAGUUCUACAGUCCGACGAUCACCCUCAUGUAGAGGGAGCGGGGGGUACGCCAGUCCUCCAAUACUGAUCUGCUCUCUGGCAGCACGAACAUCUGCAAUAAUUUCCCGUAGUUUGGGAUCUAGGUUUACAGUGCAUGGCAACAACAGAGGAUUGAGCAUCA
B18: chr4:2840174:2840175:+_ENSG00000087266_ENST00000503393|hu_hu|motif|central (ssRNA)
RNA: GGGAGUUCUACAGUCCGACGAUCGAACUACGAUACAGCCAAACAAUGGAAGUUUUUAGCAAUGAACAUGCACAAACGGUACGGCGCACAGCAACAUGAAUAAAUCUCACAGACAUAAUAACGAGCCAAAGAAGCCAGCUGCCACAACAGAGGAUUGAGCAUCA
B19: chr17:56552419:56552420:-_ENSMUSG00000013236_ENSMUST00000086828|mus_mus|mus_mus_mus_hu_False|8_38 (ssRNA)
RNA: B6 RNA with C128A, A129G, G130U, A131G, G132C, C133G, G135A, G136A
B20: chr17:56552419:56552420:-_ENSMUSG00000013236_ENSMUST00000086828|mus_mus|mus_mus_mus_hu_False|18_38 (ssRNA)
RNA: B6 RNA with U117G, C119A, C120G, C121G, A122C, G123A, C125G, U126G
B21: chr17:56552419:56552420:-_ENSMUSG00000013236_ENSMUST00000086828|mus_mus|mus_mus_mus_hu_False|28_38 (ssRNA)
RNA: B6 RNA with C107U, A108U, C112A, G114A, U115A
B22: chr17:56552419:56552420:-_ENSMUSG00000013236_ENSMUST00000086828|mus_mus|mus_mus_mus_hu_False|38_48 (ssRNA)
RNA: B6 RNA with G88A, G92A, C93U, U94A, G95A

In this assay the target is T1, UNK ZnF1-3. Kind of assay: nsRBNS (natural sequence RNA bind-n-seq); RBNS binding buffer (assumed for nsRBNS): 25 mM Tris pH 7.5, 150 mM KCl, 3 mM MgCl2, 0.01% Triton X-100, 500 ug/ml BSA, 20 U/ml SUPERase-In, 4 C; UNK is unkempt and MSI1 is Musashi-1; names of the RNAs are library labels; protein concentration not given here; high values mean tight binding.
Molecule B1 returned a binding signal of 0.937 enrichment R.
Next, B2: 0.691 enrichment R.
The result for B3 reads 0.955 enrichment R; that for B4, 2.06 enrichment R.
Molecule B5 returned a binding signal of 0.77 enrichment R.
B6: the binding signal turned out to be 5.93 enrichment R.
B7: the binding signal was 13.5 enrichment R.
Regarding B8, the binding signal was found to be 7.57 enrichment R.
B9: the binding signal was found to be 5.3 enrichment R.
On to B10, for which the binding signal stood at 1.29 enrichment R.
As to B11, the binding signal came to 1.01 enrichment R.
For the molecule B12, the binding signal amounted to 1.21 enrichment R.
For B13, the binding signal was 1.36 enrichment R.
B14: the binding signal amounted to 0.462 enrichment R.
Next, B15: 0.82 enrichment R.
The molecule B16 returned a binding signal of 0.468 enrichment R.
B17 registered a binding signal of 0.796 enrichment R.
Molecule B18 gave a binding signal of 2.12 enrichment R.
As to B19, the binding signal turned out to be 6.02 enrichment R.
In turn, B20 came in with a binding signal of 5.96 enrichment R.
Regarding B21, the binding signal was 5.83 enrichment R.
With B22, the binding signal came to 12.3 enrichment R.
